Experimental findings from PubChem BioAssay are described below.

Each structure is given as a SMILES string. Active and inactive are the calls of the source. Unless noted, how the calls were made is not given here.

The nature of assay [1]: anti-His antibody binders, primary screen, artefact control for SMM control protein annotation, biochemical, small-molecule microarray, 635 nm fluorescence (AID 1128).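 Further: score merges feature fluorescence with signal-to-noise for each printed compound spot.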 The note with it: anti-His Alexa647 antibody binding, higher = more signal.
Assay [2] deals with Human papillomavirus type 1a E7 protein (residues 1-88). Kind of assay: HPV1a E7 small-molecule binders, primary screen, biochemical, small-molecule microarray, residues 1-88, 635 nm (AID 1129). The note with it: small-molecule microarray binding, fluorescence 635 nm; higher = more signal.
Assay [3] deals with Focal adhesion kinase 1 (Homo sapiens) (UniProt Q05397). Put plainly: small-molecule microarray binders of FAK, primary screen, biochemical, 635/667 nm fluorescence, BSA, DTT (AID 1130).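 Further: composite of spot emission at 667 nm and signal to noise over triplicate slides.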 The note with it: PTK2 binding, 635 nm fluorescence, higher = more signal.
For assay [4], the system named is Fibrinogen (Alexa647-labelled). Kind of assay: fibrinogen binders on compound microarrays, profiling panel, artefact control for SMM control-protein annotation, biochemical, small-molecule microarray, 635/667 nm fluorescence (AID 1131).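 Further: z-score merges 667 nm fluorescence with per-spot signal-to-noise over triplicate slides.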 The note with it: fibrinogen-A647 binding fluorescence, higher = more signal.
The target in assay [5] is Follistatin (Homo sapiens) (UniProt P19883). Kind of assay: follistatin binders on small-molecule microarrays, primary screen, biochemical, small-molecule microarray, 635/667 nm fluorescence (AID 1132). The conditions noted are these: FST binding, 635 nm fluorescence, higher = more signal.
Assay [6] deals with Fibroblast growth factor 2 (Homo sapiens) (UniProt P09038). Kind of assay: FGF2 binders on small-molecule microarrays, primary screen, biochemical, small-molecule microarray, 635/667 nm fluorescence (AID 1133). The conditions noted are these: small-molecule microarray binding, FGF2, fluorescence 635/667; higher = more signal.
The nature of assay [7]: mitochondrial membrane potential change in A549 cells, profiling panel, cell-based, JC-1 fluorescence, basal, 24 h, 100 nL (AID 1138).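 Further: A549 lung adenocarcinoma cells under basal conditions with no added stimulus; test concentration not given here.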 The note with it: higher = more signal.
Another assay concerns Lefty1. Put plainly: Lefty1 binders on small-molecule microarrays, primary screen, biochemical, small-molecule microarray, 635/667 nm fluorescence (AID 1139). The conditions noted are these: small-molecule microarray binding, fluorescence 635/667; higher = more signal.
The subject of assay [8] is wheat germ agglutinin (Triticum aestivum), Alexa647-labelled. Kind of assay: wheat germ agglutinin binders on compound microarrays, profiling panel, artefact control for SMM control-protein annotation, biochemical, small-molecule microarray, 635/667 nm fluorescence (AID 1140).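 Further: score merges 667 nm feature emission with signal to noise over triplicate slides.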 The note with it: WGA-A647 binding, 635 nm fluorescence, higher = more signal.
For assay [9], the target named is Luciferin 4-monooxygenase (Photinus pyralis) (UniProt P08659). Put plainly: firefly luciferase enzyme inhibitors, primary screen, biochemical, luminescence, purified enzyme, 2006 set (AID 1141).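 Further: cell-free assay with purified firefly luciferase at 100 ng per well in PBS; test concentration not given here.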 The note with it: SteadyGlo luminescence, 30 min, higher = more signal, called active from +8 up or from −8 down.
Assay [10] relates to Wnt5a (protein binding on small-molecule microarray). Put plainly: Wnt5a binders on small-molecule microarray, primary screen, biophysical, 635/667 nm fluorescence (AID 1142).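 Further: fluorescence read at 667 nm with signal to noise per printed feature.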 The conditions noted are these: 635 nm fluorescence, higher = more signal.
Assay [11] in a line: cell viability in Huh7 cells, primary screen, cytotoxicity control for HCV replication inhibitor project, CellTiter-Glo luminescence, basal, 48 h (AID 1143).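 Further: Huh7 hepatoma cells carrying a hepatitis C replication reporter with no stimulus; test concentration not given here.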 The note with it: Huh7 HCV replicon, higher = more signal, called active from +8 up or from −8 down. A general note: In ATP-based viability assays light output follows the ATP content of the culture.
Assay [12] in a line: P. aeruginosa biofilm formation inhibitors, primary screen, PAO1 strain, BacTiter-Glo luminescence, LB-PBS (AID 1144). The note with it: 12 h, higher = more signal.
The nature of assay [13]: CREB reporter modulators without forskolin, primary screen, cell-based, PC12, CRE-LacZ reporter, unstimulated (AID 1145). The conditions noted are these: no forskolin, luminescence, 4.5 h, higher = more signal, called active from +8 up or from −8 down.
Assay [14] in a line: CREB reporter modulators under forskolin, primary screen, cell-based, PC12, CRE-LacZ reporter, forskolin-stimulated (AID 1146).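 Further: PC12 cells with 6xCRE LacZ reporter stimulated by forskolin 10 µM; beta-galactosidase reporter signal reflecting CREB driven transcription.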 The conditions noted are these: luminescence, 4.5 h, higher = more signal, called active from +8 up or from −8 down.
Assay [15] concerns the target Streptavidin (Streptomyces avidinii) (UniProt P22629). Put plainly: streptavidin binders on small-molecule microarray, primary screen, artefact control for SMM compound annotation, biophysical, 635/667 nm fluorescence (AID 1147).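 Further: signal reflects streptavidin binding to arrayed compounds as a control protein.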 The note with it: streptavidin binding, higher = more signal.
A short description of assay [16]: small-molecule binders of probe aInhba, primary screen, biochemical, small-molecule microarray, 635/667 nm fluorescence (AID 1148).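 Further: score merges 667nm spot fluorescence with signal-to-noise for antibody binding to printed compounds.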 The conditions noted are these: higher = more signal.
The target in assay [17] is Torsin-1A (Homo sapiens) (UniProt O14656). Kind of assay: torsin A binders from cell lysate, primary screen, small-molecule microarray, wild-type, 635/667 nm (AID 1149). The note with it: COS7 hTOR1A-WT lysate, 635 nm fluorescence, higher = more signal.
Assay [18] shares this target. Put plainly: small-molecule binders of mutant TOR1A in lysate, primary screen, cell lysate, small-molecule microarray, COS7 lysate, 635/667 nm fluorescence (AID 1150).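 Further: score pools 667 nm emission and signal to noise measuring lysate protein binding.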 The conditions noted are these: COS7 hTOR1A mutant lysate, 635 nm fluorescence, higher = more signal.
For assay [19], the system named is Sonic hedgehog protein (Shh). Kind of assay: small-molecule binders of Shh protein, primary screen, biochemical, small-molecule microarray, 635/667 nm fluorescence (AID 1151).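 Further: Shh protein binding to compounds spotted on small-molecule microarray slides; score combines spot fluorescence intensity with signal-to-noise across triplicate slides.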 The note with it: small-molecule microarray binding, 635 nm fluorescence; higher = more signal.

Torsin-1A (Homo sapiens), sequence (O14656 whole entry, looked up): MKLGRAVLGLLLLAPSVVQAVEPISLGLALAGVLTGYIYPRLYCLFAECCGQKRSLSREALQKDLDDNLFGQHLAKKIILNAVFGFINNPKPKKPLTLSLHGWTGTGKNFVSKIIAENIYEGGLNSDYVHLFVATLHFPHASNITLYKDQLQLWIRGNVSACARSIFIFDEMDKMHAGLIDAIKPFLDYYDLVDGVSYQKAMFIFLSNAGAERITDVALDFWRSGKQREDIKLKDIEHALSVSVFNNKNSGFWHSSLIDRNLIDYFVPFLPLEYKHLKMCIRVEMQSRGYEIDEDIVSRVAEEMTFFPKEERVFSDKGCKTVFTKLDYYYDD
Focal adhesion kinase 1 (Homo sapiens), sequence (Q05397 whole entry, looked up): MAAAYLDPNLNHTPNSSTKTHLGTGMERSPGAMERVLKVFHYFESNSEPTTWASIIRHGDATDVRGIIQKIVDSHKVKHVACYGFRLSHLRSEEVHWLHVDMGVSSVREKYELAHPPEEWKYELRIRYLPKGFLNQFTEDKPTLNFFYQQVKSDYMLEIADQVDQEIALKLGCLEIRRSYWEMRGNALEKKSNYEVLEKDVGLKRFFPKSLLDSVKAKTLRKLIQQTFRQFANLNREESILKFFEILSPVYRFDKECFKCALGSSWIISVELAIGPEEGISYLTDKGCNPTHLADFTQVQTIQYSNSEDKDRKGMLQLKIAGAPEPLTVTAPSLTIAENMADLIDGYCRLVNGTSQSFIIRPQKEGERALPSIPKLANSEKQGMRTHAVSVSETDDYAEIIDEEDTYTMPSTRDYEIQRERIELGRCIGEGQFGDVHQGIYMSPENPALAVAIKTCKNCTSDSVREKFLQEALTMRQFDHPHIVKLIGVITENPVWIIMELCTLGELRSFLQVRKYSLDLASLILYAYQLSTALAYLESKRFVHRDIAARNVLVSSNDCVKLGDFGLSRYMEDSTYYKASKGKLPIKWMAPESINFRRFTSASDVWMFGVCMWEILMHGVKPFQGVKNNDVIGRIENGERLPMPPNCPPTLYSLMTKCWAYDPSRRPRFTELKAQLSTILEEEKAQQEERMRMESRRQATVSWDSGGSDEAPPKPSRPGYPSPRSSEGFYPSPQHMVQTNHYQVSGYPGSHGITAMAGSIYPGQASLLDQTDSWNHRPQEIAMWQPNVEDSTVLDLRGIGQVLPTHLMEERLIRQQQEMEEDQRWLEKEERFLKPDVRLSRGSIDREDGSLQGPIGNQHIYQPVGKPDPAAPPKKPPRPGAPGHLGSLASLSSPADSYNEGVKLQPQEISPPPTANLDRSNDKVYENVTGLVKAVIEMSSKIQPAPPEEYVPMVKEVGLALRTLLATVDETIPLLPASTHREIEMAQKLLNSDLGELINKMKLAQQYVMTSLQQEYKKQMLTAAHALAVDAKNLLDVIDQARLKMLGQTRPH
Fibroblast growth factor 2 (Homo sapiens), sequence (P09038 whole entry, looked up): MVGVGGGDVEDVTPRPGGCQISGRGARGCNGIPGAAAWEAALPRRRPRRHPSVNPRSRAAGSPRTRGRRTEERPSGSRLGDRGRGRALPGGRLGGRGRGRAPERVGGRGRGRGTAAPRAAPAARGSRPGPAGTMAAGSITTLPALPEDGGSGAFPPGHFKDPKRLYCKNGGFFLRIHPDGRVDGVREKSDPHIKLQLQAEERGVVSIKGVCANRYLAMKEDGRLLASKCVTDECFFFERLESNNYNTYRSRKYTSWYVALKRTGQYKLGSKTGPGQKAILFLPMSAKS
Streptavidin (Streptomyces avidinii), sequence (P22629 whole entry, looked up): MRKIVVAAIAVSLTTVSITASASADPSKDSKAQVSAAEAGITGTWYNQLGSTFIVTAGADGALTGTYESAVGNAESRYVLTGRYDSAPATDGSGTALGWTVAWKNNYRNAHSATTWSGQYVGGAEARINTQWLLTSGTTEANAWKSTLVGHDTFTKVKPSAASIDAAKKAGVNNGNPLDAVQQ
Follistatin (Homo sapiens), sequence (P19883 whole entry, looked up): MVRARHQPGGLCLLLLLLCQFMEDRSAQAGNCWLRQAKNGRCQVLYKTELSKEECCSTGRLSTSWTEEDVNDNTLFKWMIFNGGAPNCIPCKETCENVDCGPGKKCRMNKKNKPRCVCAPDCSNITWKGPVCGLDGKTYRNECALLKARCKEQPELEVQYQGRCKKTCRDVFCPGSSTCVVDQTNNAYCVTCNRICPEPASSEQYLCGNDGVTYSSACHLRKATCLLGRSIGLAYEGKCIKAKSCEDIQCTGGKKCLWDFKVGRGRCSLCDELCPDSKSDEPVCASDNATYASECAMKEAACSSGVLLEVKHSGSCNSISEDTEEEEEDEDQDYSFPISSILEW
Luciferin 4-monooxygenase (Photinus pyralis), sequence (P08659 whole entry, looked up): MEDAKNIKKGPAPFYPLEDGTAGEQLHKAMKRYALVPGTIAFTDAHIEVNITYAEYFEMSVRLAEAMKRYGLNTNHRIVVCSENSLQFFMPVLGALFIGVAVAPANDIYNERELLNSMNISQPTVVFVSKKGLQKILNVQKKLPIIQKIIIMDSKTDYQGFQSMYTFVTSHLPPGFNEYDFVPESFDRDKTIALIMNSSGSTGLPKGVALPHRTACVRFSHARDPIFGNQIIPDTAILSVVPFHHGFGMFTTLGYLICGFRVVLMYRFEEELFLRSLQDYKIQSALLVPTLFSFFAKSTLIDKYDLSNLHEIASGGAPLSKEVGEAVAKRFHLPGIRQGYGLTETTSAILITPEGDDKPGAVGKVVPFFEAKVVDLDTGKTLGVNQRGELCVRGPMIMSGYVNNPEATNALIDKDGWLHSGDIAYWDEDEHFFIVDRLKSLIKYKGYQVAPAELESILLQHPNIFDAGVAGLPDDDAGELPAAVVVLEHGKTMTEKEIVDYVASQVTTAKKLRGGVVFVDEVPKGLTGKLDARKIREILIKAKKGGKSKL

On to `CC(C)CCC[C@@H](C)[C@H]1CC[C@@]2(C)C3=C(CC[C@]12C)[C@@]1(C)CC[C@H](OC(=O)C(C)(C)C)C(C)(C)C1CC3` (stereo not given in full), for which the composite z-score in [1] is 0.43; in [2] it was 0.586; in assay [3], 0.0226; in [4], 0.551; in assay [5], 0.828; in [6], 0.232. For the same molecule, the composite z-score in the assay on Lefty1 was 0.543; in assay [8] it was 0.0969; in assay [10], 0.228; in assay [15], 0.122; in assay [16], -0.186; with Torsin-1A (Homo sapiens) [17] it was 0.89. Further, the composite z-score with Torsin-1A (Homo sapiens) [18] is 0.31; in assay [19], 0.836. Besides, the z-score in [7] was 0.4; in assay [9], 0.159 (inactive); in assay [11] it was -2.46 (inactive); in assay [12], -0.738 (inactive); in assay [13] it was 0.12 (inactive); in [14], -1.2 (inactive).

Turning to `COC(=O)c1ccc(OC)c(/C=C\CC(CCc2ccccc2)OC(C)=O)c1` (stereo not given), the composite z-score was -0.281 in [1]; -0.133 in assay [2]; 0.377 in [3]; -0.177 in [4]; 0.457 in assay [5]; -0.293 in assay [6]. Besides, the composite z-score in the assay on Lefty1 is 0.222; in assay [8], 0.476; in assay [10] it was -0.526; in assay [15], 0.245; in assay [16], -0.182; with Torsin-1A (Homo sapiens) [17] it was -0.813. Further, the results for the composite z-score (with Torsin-1A (Homo sapiens) [18]; in [19]) were -0.152 and 0.482, respectively. Further, the z-score is 0.293 in assay [7]; -0.558 (inactive) in assay [9]; -0.785 (inactive) in [11]; 0.245 (inactive) in assay [12]; 1.04 (inactive) in assay [13]; -0.0403 (inactive) in [14].

Regarding `CN(C)CCCNC(=O)[C@@]1(Cc2ccccc2I)c2ccccc2C(=O)N(Cc2ccccc2Cl)[C@H]1c1ccc(CO)cc1`, the composite z-score in [1] was -0.528; in assay [2], 1.08; in assay [3], 0.224; in assay [4] it was 0.788; in assay [5] it was -0.292; in [6] it was -0.717. For the same molecule, the composite z-score with Lefty1 is -0.615; in assay [8], 0.73; in assay [10], 0.228; in [15], 0.592; in assay [16], 0.397; in the assay with Torsin-1A (Homo sapiens) [17] it was -0.155. Besides, the composite z-score with Torsin-1A (Homo sapiens) [18] was -0.609; in assay [19], -0.0692. Moreover, the z-score in [7] is -1.18; in [9], 0.122 (inactive); in assay [11] it was -5.9 (inactive); in [12], 0.599 (inactive); in assay [13], 0.0548 (inactive); in assay [14], 2.02 (inactive).

As to `CC(C)C(CO)N1C(=O)[C@@H]2[C@H]3C(=O)OCC=C[C@H]3OC23C=CCN(Cn2nnc4ccccc42)C(=O)[C@@H]13` (stereo not given in full), the composite z-score in assay [1] was 0.36; in assay [2], -0.938; in assay [3] it was 0.118; in [4], -0.424; in assay [5], -0.802; in assay [6] it was -1.05. Further, the composite z-score in the assay with Lefty1 was -1.72; in [8], -0.203; in assay [10], -0.257; in assay [15], -1.05; in [16] it was -0.231; with Torsin-1A (Homo sapiens) [17], -0.957. Also, the figures for the composite z-score (with Torsin-1A (Homo sapiens) [18]; in assay [19]) were -2.27 and -1, respectively. Moreover, the z-score was -0.58 in assay [7]; 0.152 (inactive) in [9]; 0.44 (inactive) in assay [11]; 0.0585 (inactive) in assay [12]; -0.492 (inactive) in assay [13]; -0.0021 (inactive) in assay [14].

Regarding `O=c1c2ccc(Br)cc2nc(-c2ccccc2)n1Cc1cccc(O)c1`, the composite z-score in assay [1] is 0.741; in assay [2], 0.988; in assay [3], 0.551; in assay [4], 0.671; in assay [5], 0.346; in assay [6], 0.283. Further, the composite z-score is -0.0693 with Lefty1; 1.05 in assay [8]; 0.153 in [10]; 0.669 in assay [15]; 0.229 in assay [16]; 1.45 with Torsin-1A (Homo sapiens) [17]. Moreover, the composite z-score came out at 1.88 with Torsin-1A (Homo sapiens) [18] and 0.332 in assay [19]. In addition, the z-score in assay [7] is 0.836; in assay [9], -0.273 (inactive); in assay [11] it was -0.913 (inactive); in assay [12], 0.32 (inactive); in assay [13], 0.272 (inactive); in [14], -1.17 (inactive).
